From the supplement of paper PMC12350171
Counter-ions that a name gives are not always drawn.

Tested on: Haemophilus parainfluenzae
Test: growth AUC normalised to DMSO control (fraction of control); higher = less growth inhibition, active = hit call of the paper
Conditions: 20 µM;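 active = AUC significantly below DMSO controls by Student t-fit with adjusted P under 0.01; inactive = not significantly reduced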
Procedure, shortened: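 Hemin and NAD were added to the medium for Haemophilus parainfluenzae. All pathogens, after two anaerobic passages, were inoculated at a starting OD578 of 0.01 into pre-reduced mGAM plates with 20 μM compound and 1% DMSO under breathable seals, and OD578 was read hourly for 24 h in three biological replicates. AUC of each growth curve was obtained with the trapezoidal rule up to the exponential-to-stationary transition and normalised to DMSO controls from the same plate.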

Structure (SMILES) | growth AUC normalised to DMSO control
NC(=O)c1cc[n+](CC2=C(C(=O)[O-])N3C(=O)[C@@H](NC(=O)[C@@H](c4ccccc4)S(=O)(=O)O)[C@H]3SC2)cc1 [Cefsulodin sodium salt] | 0.912 (inactive)
Nc1ncn(C2OC(CO)C(O)C2O)c(=O)n1 (centres undefined) [Azacytidine-5] | 0.781 (inactive)
CC(=O)N1CCN(c2ccc(OCC3COC(Cn4ccnc4)(c4ccc(Cl)cc4Cl)O3)cc2)CC1 (centres undefined) [Ketoconazole] | 1.03 (inactive)
CN1CCN2c3ncccc3Cc3ccccc3C2C1 (centres undefined) [Mirtazapine] | 1.49 (inactive)
Nc1ccc(S(=O)(=O)c2ccc(N)cc2)cc1 [Dapsone] | 1 (inactive)
CCc1c(C)[nH]c2c1C(=O)C(CN1CCOCC1)CC2 (centres undefined) [Molindone hydrochloride] | 1.01 (inactive)
COC(=O)Nc1nc2ccc(SC(C)C)cc2[nH]1 [Methiazole] | 1.05 (inactive)
CC1=C(/C=C/C(C)=C/C=C/C(C)=C/C(=O)O)C(C)(C)CCC1 [Retinoic acid] | 0.995 (inactive)
CN1C(=O)OC(C)(C)C1=O [Trimethadione] | 0.975 (inactive)
CC(Oc1c(Cl)cccc1Cl)C1=NCCN1 (centres undefined) [Lofexidine] | 0.993 (inactive)
CCN(CC)C(=O)c1ccc(O)c(OC)c1 [Ethamivan] | 1.03 (inactive)
CNC(=C[N+](=O)[O-])NCCSCc1csc(CN(C)C)n1 [Nizatidine] | 0.993 (inactive)
CCn1cc(C(=O)O)c(=O)c2cc(F)c(N3CCNC(C)C3)c(F)c21 (centres undefined) [Lomefloxacin hydrochloride] | 0.04 (active)
Nc1nc2n[nH]nc2c(=O)[nH]1 [Azaguanine-8] | 0.992 (inactive)
O=C1Cc2cc(CCN3CCN(c4nsc5ccccc45)CC3)c(Cl)cc2N1 [Ziprasidone  hydrochloride monohydrate] | 1.03 (inactive)
Cc1c(N)c(=O)n(-c2ccccc2)n1C [Ampyrone] | 1 (inactive)
CC(C)NCC(O)COc1cccc2[nH]ccc12 (centres undefined) [Pindolol] | 1.05 (inactive)

Structure (SMILES) | growth AUC normalised to DMSO control
Cc1nccn1CC1CCc2c(c3ccccc3n2C)C1=O (centres undefined) [Ondansetron hydrochloride] | 1.07 (inactive)
COc1ccc2[nH]c([S+]([O-])Cc3ncc(C)c(OC)c3C)nc2c1 (centres undefined) [Omeprazole] | 0.919 (inactive)
CC(CCc1ccc(O)cc1)NCCc1ccc(O)c(O)c1 (centres undefined) [Dobutamine hydrochloride] | 1.05 (inactive)
C#C[C@]1(OC(C)=O)CC[C@H]2[C@@H]3CCC4=C[C@@H](OC(C)=O)CC[C@@H]4[C@H]3CC[C@@]21C [Ethynodiol diacetate] | 0.974 (inactive)
O=C1CN(/N=C/c2ccc(-c3ccc([N+](=O)[O-])cc3)o2)C(=O)N1 [Dantrolene sodium salt] | 1.03 (inactive)
CC(=O)O[C@]1(C(C)=O)CC[C@H]2[C@@H]3C=C(C)C4=CC(=O)CC[C@]4(C)[C@H]3CC[C@@]21C [Megestrol acetate] | 1.06 (inactive)
CC1CNc2c(cccc2S(=O)(=O)N[C@@H](CCCNC(=N)N)C(=O)N2CC[C@@H](C)C[C@@H]2C(=O)O)C1 (some centres undefined) [Argatroban] | 1.04 (inactive)
O=C(N/N=C/c1ccc([N+](=O)[O-])o1)c1ccc(O)cc1 [Nifuroxazide] | 0.532 (active)
Cc1c(NC(=O)c2cccnc2)c(=O)n(-c2ccccc2)n1C [Nifenazone] | 1.01 (inactive)
C[C@]12CCC(=O)C=C1C=C[C@@H]1[C@@H]2CC[C@@]2(C)[C@H]1CC[C@@]21CCC(=O)O1 [Canrenone] | 1 (inactive)
Cc1cc2c(s1)Nc1ccccc1N=C2N1CCN(C)CC1 [Olanzapine] | 1.02 (inactive)
CC(=O)Nc1ccc(O)cc1 [Acetaminophen] | 0.952 (inactive)
c1cnc(N2CCN(Cc3ccc4c(c3)OCO4)CC2)nc1 [Piribedil] | 1.02 (inactive)
Cc1ccc2c(c1)c1c3n2CCNC3CCC1 (centres undefined) [Pirlindole mesylate] | 0.995 (inactive)
CCCCOC(=O)c1ccc(N)cc1 [Butamben] | 1 (inactive)
Cc1c(NC(C)C)c(=O)n(-c2ccccc2)n1C [Isopyrin hydrochloride] | 0.967 (inactive)
C[C@]12CC[C@@H]3c4ccc(O)cc4CC[C@H]3[C@@H]1CCC2=O [Estrone] | 0.966 (inactive)
